The values that follow come from PubChem BioAssay (NCATS).

Results filed as inconclusive are left out. Activity calls are given as the source filed them. Calls follow the shape of the dose curve; as a rule, active = well fitted cell-killing curve with a large enough effect; inconclusive = small, poorly fitted or top-dose-only effect, or effect the other way; inactive = no such curve, though single readings can be large or run the other way. Starred links: 1 amine or outer side, 2 acyl side, 3 side chain; linkers in the order of their positions; H or OH if unused. Positions of bridges follow the written chain, without caps; N, C: chain ends. Non-standard residues stand in square brackets, D forms with d. Residues, ends and D or L forms follow the SMILES beside them. Chains are numbered I, II in the order given. Actinocin(9to1) = Cc1c2oc3c(C)ccc(C(=O)[*:1])c3nc-2c(C(=O)[*:2])c(N)c1=O; NMeV = CN[CH](C(=O)O)C(C)C; Sar = CNCC(=O)O
% is scaled to controls: 0 for no effect and ±100 for the full control effect; potency is read from the fitted curve at half-maximal effect.

This test in a line: qHTS of pediatric cancer cell lines to identify multiple opportunities for drug repurposing: Confirmatory screen for OHS-50 cells (AID 1347128).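 Also: compound exposure lasted 48 h at 37 degrees C; nearly all actives have a fitted effect of over 55% in size.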 The settings on record: OHS-50 osteosarcoma cells viability; series mostly up to 45.9 µM; activity change, negative = cytotoxic: at the top concentration. From the text:
Drug repurposing or repositioning has been offered as a strategy for drug development in oncology programs. This approach has special potential for childhood cancers and other rare or orphan diseases, where the expected return on new drug development has been a disincentive to pharmaceuticals.
In this project we exploit the poly-pharmacology of drugs to discover new indications via phenotypic screening of a panel of 19 well-characterized cell lines derived from solid tumors seen in children and adolescents. The goal is to identify approved drugs with previously unrecognized anticancer properties that has the potential to reveal new mechanisms and biological processes involved in carcinogenesis or drug resistance. We employed a titration-based paradigm (quantitative high-throughput screening or qHTS), where all compounds were tested at multiple concentrations for their effect on cell viability. Concentration-response curves (CRCs) were derived directly from the primary screen, and both potency and efficacy values were used to identify compounds with robust bioactivity profiles. We screened the NIH Chemical Genomics Center (NCGC) Pharmaceutical Collection (NPC) and Mechanism Interrogation Plate (MIPE) small molecule collections of approved and investigational compounds against these cell lines; and measured metabolically active cells after 48 hours of compound treatment as a proxy for cell viability.
Assay Submitter: Nathalia J. Martinez, National Center for Advancing Translational Sciences, National Institutes of Health, Rockville, MD, USA; email: natalia.martinez@nih.gov
[1] Shen, M et al. Quantitative high-throughput phenotypic screening of pediatric cancer cell lines identifies multiple opportunities for drug repurposing. Oncotarget 2017 Dec 19;9(4):4758-4772. PMID 29435139.
The cells were obtained from University of North Carolina (UNC), Pediatric Preclinical Testing Program (PPT), and Coriell Institute (CI).
qHTS cell viability assay:
Cells were assayed in growth media at a density of 500-1,000 cells/well. Five microliters of cells were dispensed into 1,536-well, white, solid-bottom, TC-treated plates (Greiner Bio One) using a multidrop dispenser and incubated at 37 degrees C, 5% CO2, under a humidified atmosphere for 5 hours. Twenty-three nanoliters of compounds and controls (neutral control DMSO or positive control bortezomib at final concentration of 2.3 µM) were subsequently transferred by Kalypsys pintool. For primary screens, the MIPE collection was tested at 11-point dilutions (final concentrations range from 0.78 nM to 46 µM) and the NPC collection at 8-point dilutions (final concentrations range from 0.59 nM to 46 µM). Compounds tested in follow-up screens were assayed at 11-point dilutions. Cells were incubated for 48 hours, followed by addition of 3 µL of CellTiter-Glo (Promega). After a 15 min incubation at room temperature, samples were analyzed for luminescence intensity using a ViewLux High-throughput CCD imager equipped with clear filters.
(In general: Quantitative high-throughput screening tests each substance at several concentrations.)
For `CN[C@H]1[C@@H](O)[C@@H]2O[C@@H]3O[C@H](C)CC(=O)[C@]3(O)O[C@@H]2[C@@H](NC)[C@H]1O`, the “activity change, negative = cytotoxic” value is 4.47% (inactive).

Turning to `CC(C)(O)Cn1c(NC(=O)c2ccc(-c3cn[nH]c3)s2)nc2cc(CN3CCOCC3)ccc21`, the Potency is 0.827 µM (active). On the same count and under the same terms, then `C[C@H](NCc1ccc2c(c1)nc(NC(=O)c1ccc(-c3cn[nH]c3)s1)n2CCc1ccccc1)C(C)(C)C`, with 1.47 µM (active).

`Cn1cnc(=N)c2[nH]cnc21`: the “activity change, negative = cytotoxic” value was 7.19% (inactive). Still for that read-out and setting: in the case of `O=S(=O)(O)CCSSCCS(=O)(=O)O` it was 2.2% (inactive). As for `C=CC(=O)Nc1ccc2ncnc(Nc3ccc(OCc4cccc(F)c4)c(Cl)c3)c2c1`, the Potency was 6.57 µM (active).

Take `COc1cccc2c1C(=O)c1c(O)c3c(c(O)c1C2=O)C[C@@](O)(C(=O)CO)C[C@@H]3O[C@H]1C[C@H](N)[C@@H](O)[C@H](C)O1`: the Potency is 1.47 µM (active).

For `C=CC(=O)Nc1cccc(Nc2nc(NC3CCC(N(C)C)CC3)nc3c2ncn3C(C)C)c1` (stereo not given), the Potency is 2.08 µM (active).

Turning to `CC(C=CC(=O)NO)=C[C@@H](C)C(=O)c1ccc(N(C)C)cc1`, the Potency is 1.47 µM (active). Consider `CNC(=O)c1cccc(-c2ccc3c(N4CCOC[C@H]4C)nc(N4CCOC[C@H]4C)nc3n2)c1`, for which the Potency is 6.57 µM (active). Same read-out and setting: then `CC(C)C[C@H](NC(=O)[C@@H](NC(=O)c1cccc(-c2ccccc2)n1)[C@@H](C)O)B(O)O`, with 0.131 µM (active); and `CS[C@H]1SC[C@@H]2C(=O)N(C)[C@H](C(C)C)C(=O)OC[C@H](NC(=O)c3cnc4ccccc4n3)C(=O)N[C@H](C)C(=O)N(C)[C@@H]1C(=O)N(C)[C@H](C(C)C)C(=O)OC[C@H](NC(=O)c1cnc3ccccc3n1)C(=O)N[C@H](C)C(=O)N2C`, with 0.0147 µM (active).

In the case of `Nc1nc2c(c(=O)[nH]1)N(C=O)[C@H](CNc1ccc(C(=O)N[C@@H](CCC(=O)O)C(=O)O)cc1)CN2`, the “activity change, negative = cytotoxic” value is -4.38% (inactive).

With `Oc1ccc(-c2ccc(-c3cc(Nc4cccc(CNC5CC5)c4)n[nH]3)cc2)c(O)c1`, the Potency is 1.47 µM (active). Take `COc1ccc(Nc2cc(-c3cnc(N)nc3)nc(N3CCOCC3)n2)cn1`: the Potency is 6.57 µM (active).

`FC(F)c1nc2ccccc2n1-c1nc(N2CCOCC2)nc(N2CCOCC2)n1`: the Potency is 1.65 µM (active). With `CS(=O)(=O)N1CCc2c(-c3cnc(N)nc3)nc(N3CCOCC3)nc21`, the Potency was 2.93 µM (active). Same read-out and setting: then `Oc1cc(-c2nc(-c3ccccc3)[nH]c2-c2ccncc2)ccc1Cl`, with 18.5 µM (active). Same read-out and setting: in the case of `O=C1NC(=O)C(=Cc2ccc3nccc(-c4ccncc4)c3c2)S1` it was 7.37 µM (active); in that of `CC(=O)ON=C1C(c2c(O)[nH]c3cc(Br)ccc23)=Nc2ccccc21`, 14.7 µM (active); in that of `CC(C)N1[N]C(=C2C=c3cc(O)ccc3=N2)c2c(N)ncnc21`, 5.22 µM (active). On the same count and under the same terms, then `C=CC(=O)N1CCc2ccc(-n3c(=O)ccc4cnc5ccc(-c6cnn(C)c6)cc5c43)cc21`, with 7.37 µM (active); and `CC(=O)O[C@@]12CO[C@H]1C[C@H](O)[C@@]1(C)C(=O)[C@H](O)C3=C(C)[C@@H](OC(=O)C(O)[C@@H](NC(=O)OC(C)(C)C)c4ccccc4)C[C@@](O)([C@@H](OC(=O)c4ccccc4)[C@@H]21)C3(C)C` (stereo not given in full), with 0.0233 µM (active). On to `CC(C=CC1=C(C)CCCC1(C)C)=CC=CC(C)=CC(=O)Nc1ccc(O)cc1`, for which the Potency is 42.7 µM (active).

`C[C@H]1[C@@H](OC(=O)CCC(=O)O)O[C@@H]2O[C@@]3(C)CC[C@@H]4[C@H](C)CC[C@@H]1[C@@]24OO3`: the Potency was 3.29 µM (active). On the same count and under the same terms, then `CO[C@@H]1[C@@H](O)[C@H](O)[C@@H](n2c3c(Cl)cccc3c3c4c(c5c6cccc(Cl)c6[nH]c5c32)C(=O)NC4=O)O[C@@H]1CO`, with 2.61 µM (active). Consider `O=C(O)c1ccc(Nc2ncc3c(n2)-c2ccc(Cl)cc2C(c2c(F)cccc2F)=NC3)cc1`, for which the “activity change, negative = cytotoxic” value was -33.1% (inactive).

As to `CC(N[C@H]1CCCC[C@H]1NC(=O)c1ccc(Cl)cc1)c1cccc2ccccc12` (stereo not given in full), the Potency is 20.8 µM (active).

Take `O=C1c2c(O)cccc2[C@@H]([C@@H]2O[C@H](CO)[C@@H](O)[C@H](O)[C@H]2O)c2cc(CO)cc(O)c21`: the “activity change, negative = cytotoxic” value was 4.72% (inactive). `COc1cc2ncnc(Nc3cccc(Br)c3)c2cc1OC`: the Potency was 10.4 µM (active). Still for that read-out and setting: then `Cc1c2oc3c(C)ccc(C(=O)NC4C(=O)NC(C(C)C)C(=O)N5CCCC5C(=O)N(C)CC(=O)N(C)C(C(C)C)C(=O)OC4C)c3nc-2c(C(=O)NC2C(=O)NC(C(C)C)C(=O)N3CCCC3C(=O)N(C)CC(=O)N(C)C(C(C)C)C(=O)OC2C)c(N)c1=O` (stereo not given) (I: TVP[Sar][NMeV] / II: TVP[Sar][NMeV]; ester I:1-I:C, II:1-II:C; linker I:N-II:N via Actinocin(9to1); configuration not given here), with 0.0369 µM (active). As to `Cc1[nH]c(C=C2C(=O)Nc3ccccc32)c(C)c1CCC(=O)O`, the “activity change, negative = cytotoxic” value was 0.0215% (inactive). In the case of `O=C(Nc1cc2cc[nH]c2cn1)c1ccccc1`, the Potency is 10.4 µM (active).

Turning to `CC(=O)O[C@H]1C[C@@H]2CC[C@H]3[C@H]4C[C@H]([N+]5(C)CCCCC5)[C@@H](OC(C)=O)[C@@]4(C)CC[C@@H]3[C@@]2(C)C[C@H]1N1CCCCC1`, the Potency was 16.5 µM (active). On the same count and under the same terms, in the case of `COc1cccc2c1C(=O)c1c(O)c3c(c(O)c1C2=O)C[C@@](O)(C(C)=O)C[C@H]3O[C@H]1C[C@H](N)[C@H](O)[C@H](C)O1` it was 2.08 µM (active). The same measure, in the same setting: in the case of `COc1cccc2c1C(=O)c1c(O)c3c(c(O)c1C2=O)C[C@@](O)(C(=O)CO)C[C@H]3O[C@H]1C[C@H](N)[C@H](O)[C@H](C)O1` it was 2.61 µM (active). Same read-out and setting: in the case of `CCS(=O)(=O)Nc1ccc2[nH]c(O)c(C(=Nc3ccc(CN4CCCCC4)cc3)c3ccccc3)c2c1` it was 5.22 µM (active). Turning to `NS(=O)(=O)OC[C@@H]1C[C@@H](n2ccc3c(N[C@H]4CCc5ccccc54)ncnc32)C[C@H]1O`, the “activity change, negative = cytotoxic” value was 3.61% (inactive). `CCC(C=C[C@@H]1OC(=O)C=C[C@H]1C)=C[C@H](C)CC=CC(C)=C[C@@H](C)C(=O)[C@@H](C)[C@H](O)[C@@H](C)CC(C)=CC(=O)O`: the Potency is 0.0161 µM (active). For `CC(C(C)N1CC(=O)NC(=O)C1)N1CC(=O)NC(=O)C1` (stereo not given), the “activity change, negative = cytotoxic” value is -6.93% (inactive).
